# From PubChem
# A selection: hits, their analogues and other compounds. The true share with any hit is near 1.4%.
# LEDGF integ inh: blocks HIV-1 LEDGF/p75-dependent DNA integration; TR-FRET IN-LEDGF/p75 DNA integration, Eu/Cy5; inhibition, % at 3.7 µM; actives 0.64% (n = 370,000); AID 743269;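 active = inhibition above the screen-wide mean plus 3 SD, cut at about 13% in these data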;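 also: signal is the Cy5 over europium emission ratio at 671 and 618 nm; 0% = plate median of compound wells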
# MBD2 inh: blocks human MBD2 binding to methylated DNA. Q9UBB5. TR-FRET, MBD2 binding to methylated oligonucleotide. inhibition, % at 4.4 µM. actives 0.31% (n = 370,000); in the data active = inhibition above about 13%
# Casp6 inh: caspase-6 (human) enzyme inhibition; purified caspase-6, Z-VEID-R110 cleavage fluorescence; inhibition, % at 12.5 µM; actives 0.53% (n = 350,000); AID 686996;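 active = mean inhibition across replicates at least about 35%, with every replicate also reaching that limit, limit read from the data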;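 also: 0% = median of neutral control wells and 100% = no fluorescence left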
# Target sequence (P55212 24-179 limits assumed): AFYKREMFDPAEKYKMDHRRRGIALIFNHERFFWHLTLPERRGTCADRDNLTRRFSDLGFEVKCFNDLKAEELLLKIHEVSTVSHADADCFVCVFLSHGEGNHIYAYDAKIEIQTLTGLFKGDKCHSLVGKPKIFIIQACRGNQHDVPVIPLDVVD
# Target sequence (P55212 194-293 limits assumed): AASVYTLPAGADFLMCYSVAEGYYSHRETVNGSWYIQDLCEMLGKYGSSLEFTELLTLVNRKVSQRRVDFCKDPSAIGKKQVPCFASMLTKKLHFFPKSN
# UHRF1 MBD2 ctr: human UHRF1 methylated DNA binding inhibitors; actives 0.75% (n = 370,000); inhibition, % at 4.4 µM; AID 687016; UHRF1 binding to methylated oligo, TR-FRET;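 also: UHRF1 SRA domain binding a hemimethylated CpG hairpin DNA probe; 0% = median of test compound wells and 100% = reference inhibitor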
# UHRF1 ctr MBD2: counter-screen for MBD2 inhibitors: human UHRF1 methylated DNA binding inhibitors. inhibition, % at 4.4 µM. UHRF1 binding to methylated oligonucleotide, TR-FRET. shares compounds with MBD2 inh. AID 720530. actives 25% (n = 1,000);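 also: UHRF1 SRA domain binding a labeled hemimethylated CpG hairpin DNA; 0% = vehicle only and 100% = reference inhibitor with vehicle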
# MBD2 DBD conf: MBD2-DBD methyl-DNA binding inhibition, TR-FRET confirmation. shares compounds with MBD2 inh. TR-FRET MBD2-DBD binding to methylated oligonucleotide. inhibition, % at 4.4 µM. actives 26% (n = 1,000); in the data active = inhibition above about 14%
# Numbers without * were called inactive; / = no result given; ! = not active in a repeat. Rule as the data show it, unless noted: active = inhibition above about 21%; inactive = the rest.
SMILES,LEDGF integ inh,MBD2 inh,Casp6 inh,UHRF1 MBD2 ctr,UHRF1 ctr MBD2,MBD2 DBD conf
CCC(=O)N1C[C@@H](C)[C@H](OC)CN(C)C(=O)c2cc(NC(=O)c3cnccn3)ccc2OC[C@@H]1C,/,/,6,/,/,/
COc1ccc2c(CC(=O)N3CCN(S(=O)(=O)c4ccc(F)cc4)CC3)coc2c1,8,73*,-3,7,12,6
CCOC(=O)c1[nH]c(C)c(C(=O)OCC(=O)NCc2ccc(OC)cc2)c1C,-1,1,-3,9,/,/
Cc1c2cnn(CC(=O)Nc3c(F)c(F)cc(F)c3F)c(=O)c2c(C)n1Cc1ccccc1F,7,14*,4,15,18,29*
O=C1CCCCC1Nc1ccc(Br)cc1 (configuration not stated),-1,13*,-4,21*,2,1
C[C@@H]1CN([C@H](C)CO)C(=O)c2cc(NC(=O)NC3CCCCC3)ccc2O[C@@H]1CN(C)Cc1ccc(C(=O)O)cc1,/,/,0,/,/,/
O=C(CNc1ccccc1Cl)N/N=C1\CCCc2ccccc21,1,23*,0,2,4,1
C[C@H](CO)N1C[C@H](C)[C@H](CN(C)Cc2cncnc2)Oc2ncc(/C=C/c3ccccc3)cc2C1=O,/,/,2,/,/,/
Cc1ccc(CNCc2cccnc2)cc1,-3,-5,/,0,/,/
O=C1CN(Cc2ccc(F)cc2)C[C@@H]2[C@@H](c3ccc(-c4ccccc4F)cc3)[C@@H](CO)N12,/,/,-1,/,/,/
C/C=C/c1ccc([C@H]2[C@@H](CNC(=O)CC)N(C(=O)COC)[C@H]2CO)cc1,/,/,-3,/,/,/
O=c1[nH]c2ccccc2c2nc3ccccn3c12,1,-1,/,-2,/,/
O=C(CCS(=O)(=O)c1cc2c(cc1Cl)NC(=O)CO2)NCc1ccccc1,-2,2,-2,5,/,/
COc1cc(NC(=O)C2CCCO2)c(OC)cc1NC(=O)c1ccccc1 (configuration not stated),-3,19*,/,-2,6,1
CCC(=O)OC1(C)C(=O)C=C2C=C(CCCC(=O)OC)OC=C2C1=O (configuration not stated),16*,-4,6,1,/,/
Oc1ccc(/C=N/NC(=S)Nc2cccnc2)c(O)c1,-8,-5,/,-13,/,/
O=C(NCC[C@@H]1CC[C@@H](NS(=O)(=O)c2ccc(Oc3ccccc3)cc2)[C@H](CO)O1)C1CC1,/,/,-2,/,/,/
C[C@@H]1CN([C@@H](C)CO)C(=O)CCCn2cc(nn2)CO[C@H]1CN(C)C(=O)C1CC1,1,13*,-2,0,4,1
COC(=O)C[C@@H]1CC[C@@H](NC(=O)C2CCC2)[C@@H](CO)O1,7,21*,/,23*,9,4
COc1cccc(NC(=O)Nc2nnc(Cc3ccc(F)cc3)s2)c1,6,34*,0,0,6,5
Cc1ccc(Cc2c(-c3ccc(Br)cc3)nc3ccc(Br)cn23)cc1,3,0,5,9,/,/
CC(C)NC(=O)N[C@@H]1CC[C@H](CC(=O)N2CCCCC2)O[C@@H]1CO,/,/,-1,/,/,/
COc1cccc(-c2cnc3c(c2)C(=O)N([C@H](C)CO)C[C@H](C)[C@H](CN(C)S(=O)(=O)c2cn(C)cn2)O3)c1,/,/,-1,/,/,/
C[C@@H]1CCCCO[C@H](CN(C)Cc2ccc(Cl)c(Cl)c2)[C@H](C)CN([C@@H](C)CO)C(=O)c2cc(NS(=O)(=O)c3ccc(Cl)cc3)ccc2O1,/,/,2,/,/,/
Cc1cc(N2CCCCC2)nc2ccccc12,-2,3,-2,2,/,/
SMILES,LEDGF integ inh,MBD2 inh,Casp6 inh,UHRF1 MBD2 ctr,UHRF1 ctr MBD2,MBD2 DBD conf
COc1cc(/C=C2\C(=O)NN(c3ccccc3)C2=O)cc([N+](=O)[O-])c1O,4,-9,27,-3,/,/
COC(=O)c1ccc(OC)c(CSc2nnc(COc3ccc(Cl)cc3)o2)c1,1,14*,/,0,7,4
COc1cc2nc(N3CCNCC3)nc(N)c2cc1OC,-1,14*,/,14,32*,27*
COc1ccc(NC(=O)N2C[C@@H](O)COC[C@@H]3O[C@H](CC(=O)N4CCN(C)CC4)CC[C@H]32)cc1,/,/,1,/,/,/
COc1ccc(NC(=O)CN2C(=O)S/C(=C/c3cccn3-c3ccc(C(=O)O)cc3)C2=O)cc1,-1,7,72*,7,/,/
CCn1nc(C(=O)Nc2nc(-c3ccccn3)cs2)c2ccccc2c1=O,-5,27*,2,-3,-3,4
O=C1NC(=S)S/C1=C\c1ccc(SCc2ccccc2)o1,43*,29*,/,82*,12,10
CO[C@H]1CN(C)C(=O)c2cc(NC(C)=O)ccc2OC[C@@H](C)NC[C@H]1C,/,/,0,/,/,/
Cc1nc2ccc(C(=O)Nc3ccccc3Cl)cc2s1,-5,20*,2,18,6,2
CC(C)(C)c1ccc(O)c(N=Cc2cc3c(cc2[N+](=O)[O-])OCO3)c1,7,-2,1,-3,/,/
C=C1[C@@H](C)CN[C@@H]1CCO,-5,2,-4,0,/,/
O=C(NNC(=O)c1sccc1-n1cccc1)c1cccs1,1,-3,3,1,/,/
Cc1noc(C)c1NC(=O)N(C)C[C@@H]1OCCCC[C@H](C)Oc2ccc(NC(=O)CCC(F)(F)F)cc2C(=O)N([C@H](C)CO)C[C@H]1C,/,/,10,/,/,/
CCOC(=O)c1c(NC(=O)c2ccc(S(=O)(=O)N3CCOCC3)cc2)sc2c1CCN(C(C)C)C2,0,20*,-1,25*,34*,27*
O=C(Oc1c(CN2CCOCC2)cc(Cl)c2cccnc12)c1ccccc1,-7,-6,-1,-4,/,/
C=CCN1[C@H](C#N)[C@@H](c2ccc(C#Cc3ccccc3OC)cc2)[C@H]1CO,1,14*,/,17,9,8
COCCn1c(C)cc(C(=O)COC(=O)c2cc3c(s2)CCC3)c1C,6,16*,/,20,23*,19*
O=[N+]([O-])c1ccc(NN=Cc2cc(Br)ccc2O)nc1,0,18*,6,-3,4,1
COc1ccc(NC(=O)N(C)C[C@H]2Oc3ccc(N(C)C)cc3C(=O)N([C@H](C)CO)C[C@@H]2C)cc1,/,/,14,/,/,/
CC(C)C#Cc1ccc([C@@H]2[C@H](CO)N3CCCCN(C(=O)c4ccc(F)cc4)C[C@@H]23)cc1,/,/,0,/,/,/
CN1C(=O)c2cc(NC(=O)Nc3ccc(F)cc3)ccc2OC[C@H]2O[C@@H](CC(=O)NC3CCC3)CC[C@H]21,/,/,1,/,/,/
